Measurements as given in the supplement of paper PMC13380429.

Test system: Vero E6 infected with SARS-CoV-2
Experiment: inhibition of SARS-CoV-2 cytopathic effect; higher = more antiviral protection, active = above 15
Conditions: 48 h

Measured: inhibition of SARS-CoV-2 cytopathic effect

O=C(Nc1ccc(O)cc1)c1ccccc1O [N-salicoylaminophenol]
inactive: 1 nM 1.23% | 8.33 nM 2.05% | 100 nM 1.76% | 833.33 nM 2.47% | 10000 nM 4.87%

COc1cc2c(N3CCN(C(=O)Nc4ccc(OC(C)C)cc4)CC3)ncnc2cc1OCCCN1CCCCC1 [tandutinib]
inactive: 1 nM -3.74% | 8.33 nM -4.22% | 100 nM -2.54% | 833.33 nM 0.88% | 10000 nM 0.92%

COc1cccc(CCc2ccccc2OCC(CN(C)C)OC(=O)CCC(=O)O)c1 (stereo not given) [sarpogrelate]
inactive: 1 nM -0.45% | 8.33 nM -1.71% | 100 nM -2.81% | 833.33 nM -0.22% | 10000 nM -1.72%

O=S(=O)(O)CCSSCCS(=O)(=O)O [dimesna]
inactive: 1 nM -0.79% | 8.33 nM 0.36% | 100 nM 0.65% | 833.33 nM -1.27% | 10000 nM -1.4%

CNC(=O)c1ccc(-c2cnc3ncc(Cc4ccc5ncccc5c4)n3n2)cc1F
inactive: 1 nM 0.17% | 8.33 nM -1.02% | 100 nM -1.1% | 833.33 nM 2.22% | 10000 nM 7.85%

CN(C)c1ccc(/C=C2\C(=O)Nc3ccccc32)cc1
inactive: 1 nM 2.81% | 8.33 nM -0.37% | 100 nM 1.44% | 833.33 nM 2.25% | 10000 nM 0.95%

CC(C(=O)O)c1ccc(CC2CCCC2=O)cc1 (stereo not given) [loxoprofen]
inactive: 1 nM 0.21% | 8.33 nM 3.24% | 100 nM 2.9% | 833.33 nM 0.82% | 10000 nM 2.16%

C=CC(=O)Nc1cc(Nc2nccc(-c3cn(C)c4ccccc34)n2)c(OC)cc1N(C)CCN(C)C [osimertinib]
inactive: 1 nM 1.08% | 8.33 nM 0.08% | 100 nM -5.65% | 833.33 nM -10.8% | 10000 nM -16.5%

CN(C)c1ccc2nc3ccc(=[N+](C)C)cc-3sc2c1 [methylene-blue]
inactive: 1 nM -2.26% | 8.33 nM -2.37% | 100 nM -2.19% | 833.33 nM 8.6% | 10000 nM -7.29%

COc1ccc([C@@H]2CC(=O)c3c(O)cc(O)cc3O2)cc1O [hesperetin]
inactive: 1 nM 1.09% | 8.33 nM 3.18% | 100 nM 4.54% | 833.33 nM 0.97% | 10000 nM 0.11%

CCNC(=O)N1CCN(CCCC(c2ccc(F)cc2)c2ccc(F)cc2)CC1 [amperozide]
inactive: 1 nM -5.99% | 8.33 nM -8.04% | 100 nM -8.94% | 833.33 nM -7.67% | 10000 nM -9.06%

Nc1ccn([C@@H]2O[C@@](CO)(CCl)[C@@H](O)[C@H]2F)c(=O)n1
inactive: 1 nM 3.35% | 8.33 nM 2.02% | 100 nM -3.04% | 833.33 nM -0.34% | 10000 nM 2.59%

CN1CCC2=C(C1)C(c1ccccc1)c1ccccc12 (stereo not given) [phenindamine]
inactive: 1 nM -1.14% | 8.33 nM -0.54% | 100 nM 0.73% | 833.33 nM 2.57% | 10000 nM 1.5%

Cc1sc2c(c1C)C(c1ccc(Cl)cc1)=N[C@@H](CC(N)=O)c1nnc(C)n1-2
inactive: 1 nM -0.7% | 8.33 nM -0.88% | 100 nM 0.16% | 833.33 nM -4.22% | 10000 nM -9.8%

COc1ccc(CN2C(=O)C(=O)c3cc(OC(F)(F)F)ccc32)cc1
inactive: 1 nM -0.15% | 8.33 nM 1.14% | 100 nM 1.79% | 833.33 nM 1.75% | 10000 nM 6.79%

CC(C)(Sc1ccncc1-c1ccc(C#N)c2ccccc12)C(=O)O [verinurad]
inactive: 1 nM -0.56% | 8.33 nM 1.54% | 100 nM 0.77% | 833.33 nM -0.34% | 10000 nM 1.75%

C#C[C@]1(O)CC[C@H]2[C@@H]3CCC4=CC(=O)CC[C@]4(C)[C@H]3CC[C@@]21C [ethisterone]
inactive: 1 nM 2.99% | 8.33 nM 3.61% | 100 nM 2.08% | 833.33 nM -0.95% | 10000 nM 2.77%

COc1ccccc1OC(=O)C(C)c1ccc(CC(C)C)cc1 (stereo not given) [metoxibutropate]
inactive: 1 nM -3.38% | 8.33 nM -2.87% | 100 nM -1.26% | 833.33 nM -1.98% | 10000 nM -3.16%

CNC(=O)[C@H](Cc1ccccc1)NC(=O)[C@H](CC(C)C)[C@H](CSc1cccs1)C(=O)NO [batimastat]
inactive: 1 nM -1.9% | 8.33 nM -1.84% | 100 nM -3.51% | 833.33 nM -9.99% | 10000 nM -12.5%

NC(=O)CCCCC1CCSS1 (stereo not given) [lipoamide]
inactive: 1 nM 1.2% | 8.33 nM 1.81% | 100 nM -0.52% | 833.33 nM -3.3% | 10000 nM 3.78%

O=C(C1CCCCC1)N1CC(=O)N2CCc3ccccc3C2C1 (stereo not given) [praziquantel]
inactive: 1 nM -1.8% | 8.33 nM 0.08% | 100 nM 1.39% | 833.33 nM 2.67% | 10000 nM 0.6%

CC(=O)NCCCCCC(=O)O [acexamic-acid]
inactive: 1 nM 1.78% | 8.33 nM 1.59% | 100 nM 0.61% | 833.33 nM 0.94% | 10000 nM 0.09%

Nc1ncnc2c1ncn2[C@@H]1O[C@H](COP(=O)(O)OP(=O)(O)OP(=O)(O)O)[C@@H](O)[C@H]1O
inactive: 1 nM -0.89% | 8.33 nM -1.33% | 100 nM -0.6% | 833.33 nM 2.57% | 10000 nM 2.48%

COc1ccc(OC)c([C@@H](O)CNC(=O)CN)c1 [midodrine]
inactive: 1 nM 1.29% | 8.33 nM 3.25% | 100 nM -1.42% | 833.33 nM 0.19% | 10000 nM -0.39%

CN(C)C(=O)Oc1ccc[n+](C)c1 [mestinon]
inactive: 1 nM 4.06% | 8.33 nM -0.26% | 100 nM 0.13% | 833.33 nM -2.1% | 10000 nM -1.86%

O=C(O)[C@]1(Cc2cccc(Nc3nccs3)n2)CC[C@@H](Oc2cccc(Cl)c2F)CC1
inactive: 1 nM 0.11% | 8.33 nM -0.24% | 100 nM -0.82% | 833.33 nM -6.57% | 10000 nM -5.28%

CCCCCCCCc1ccc(-c2ccc(C(=O)O)cc2)cc1
inactive: 1 nM -0.05% | 8.33 nM 1.54% | 100 nM 1.52% | 833.33 nM 3.77% | 10000 nM 1.83%

CCCN[C@@H]1CCc2c(OC)cccc2[C@@H]1C
inactive: 1 nM -1.51% | 8.33 nM -1.5% | 100 nM -0.05% | 833.33 nM -0.17% | 10000 nM -3.49%

Cc1sc(C)c(C(=O)NC2(c3ccc(C(=O)O)cc3)CC2)c1Cc1ccc(C(F)(F)F)cc1
inactive: 1 nM -1.32% | 8.33 nM -0.56% | 100 nM -0.49% | 833.33 nM -1.38% | 10000 nM 1.12%

CC[C@H]1CN2CC[C@H]1C[C@@H]2[C@@H](O)c1ccnc2ccc(OC)cc12 [hydroquinidine]
inactive: 1 nM 2.34% | 8.33 nM 3.2% | 100 nM 0.81% | 833.33 nM 2.84% | 10000 nM 1.57%

O=C(O)/C=C1\CCCc2ccccc2[C@H]1O (racemic)
inactive: 1 nM 0.95% | 8.33 nM 1.44% | 100 nM 1.65% | 833.33 nM 1.72% | 10000 nM 4.1%

Cc1cc(=O)n(-c2ccccc2)n1C [phenazone]
inactive: 1 nM 1.97% | 8.33 nM -0.88% | 100 nM -1.01% | 833.33 nM -0.52% | 10000 nM 0.53%

O=C(O)CNC(=O)C(CS)Cc1ccccc1 (stereo not given) [thiorphan]
inactive: 1 nM -4.27% | 8.33 nM -1.61% | 100 nM -5.99% | 833.33 nM -4.04% | 10000 nM -6.09%

C[C@@H]1C[C@H]2[C@@H]3CCC4=CC(=O)C=C[C@]4(C)[C@@]3(F)[C@@H](O)C[C@]2(C)[C@H]1C(=O)CO [desoximetasone]
inactive: 1 nM -2.66% | 8.33 nM 0.15% | 100 nM -1.47% | 833.33 nM 1.96% | 10000 nM 0.8%

N[C@@H](CCC(=O)N[C@@H](CS)C(=O)NCC(=O)O)C(=O)O [glutathione]
inactive: 1 nM 0.94% | 8.33 nM 0.93% | 100 nM 1.6% | 833.33 nM -0.69% | 10000 nM 1.39%

CCOCc1cc(OC)c(-c2ccc(C[C@H](NC(=O)c3c(F)cccc3F)C(=O)O)cc2)c(OC)c1 [firategrast]
inactive: 1 nM 2.19% | 8.33 nM -0.43% | 100 nM 0.01% | 833.33 nM -0.69% | 10000 nM -2.41%

O=[N+]([O-])/C=C/c1ccc2c(c1)OCO2 [3,4-methylenedioxy-beta-nitrostyrene]
inactive: 1 nM -1.15% | 8.33 nM 0.64% | 100 nM -1.64% | 833.33 nM -3.16% | 10000 nM 7.29%

CN1C[C@H](C(=O)N[C@]2(C)O[C@@]3(O)[C@@H]4CCCN4C(=O)[C@H](Cc4ccccc4)N3C2=O)C[C@@H]2c3cccc4[nH]cc(c34)C[C@H]21 [dihydroergotamine]
inactive: 1 nM 0.49% | 8.33 nM 0.5% | 100 nM 2.21% | 833.33 nM -0.8% | 10000 nM 2.88%

C=CC[C@@H]1/C=C(\C)C[C@H](C)C[C@H](OC)[C@H]2O[C@@](O)(C(=O)C(=O)N3CCCC[C@H]3C(=O)O[C@H](/C(C)=C/[C@@H]3CC[C@@H](O)[C@H](OC)C3)[C@H](C)[C@@H](O)CC1=O)[C@H](C)C[C@@H]2OC [tacrolimus]
inactive: 1 nM 0.97% | 8.33 nM 1.42% | 100 nM 2.56% | 833.33 nM 1.67% | 10000 nM 1.14%
